Results published in PubChem BioAssay (NCI).
Compounds without any hit were thinned out: in the full panel of roughly 83,000, 20% have a hit.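 Plates (96-well) were seeded with cells, treated with compound at one concentration, and incubated for 48 hours before percent growth was determined.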 Values without a mark were called inactive. The source made the active and inactive calls. Rule for the calls: active = growth percent below 10; inactive = the rest.

Columns and labels:
Test in all cases: NCI-60 one-dose screen, 48 h (100 = growth as untreated, 0 = no growth, -100 = all killed)
Settings in all cases: 10 µM unless noted
T-47D breast = tested on: T-47D breast
BT-549 breast = tested on: BT-549 breast
MDA-MB-435 melanoma = tested on: MDA-MB-435 melanoma
SW-620 colon = tested on: SW-620 colon
MCF7 breast = tested on: MCF7 breast
HCT-116 colon = tested on: HCT-116 colon
HCC-2998 colon = tested on: HCC-2998 colon
KM12 colon = tested on: KM12 colon

COc1cc2c(cc1-c1c(C)noc1C)ncc1nc(C3CCCCC3)n(C3CCC(OC(F)F)CC3)c12 (stereo not drawn)
growth (T-47D breast): -0.67% (active) | growth (BT-549 breast): 51.5% | growth (MDA-MB-435 melanoma): 41.6% | growth (SW-620 colon): 58.3% | growth (MCF7 breast): 15.1% | growth (HCT-116 colon): 24.8% | growth (HCC-2998 colon): 42.7% | growth (KM12 colon): 39.2%

Cc1nn(-c2ccccc2)c2nc3c(c(-c4ccc(Cl)cc4)c12)CNC1(CCSCC1)N3
growth (T-47D breast): 84.3% | growth (BT-549 breast): 109% | growth (MDA-MB-435 melanoma): 99.8% | growth (SW-620 colon): 92.8% | growth (MCF7 breast): 93% | growth (HCT-116 colon): 90.7% | growth (HCC-2998 colon): 101% | growth (KM12 colon): 98.3%

COc1ccc(NC(=O)CSc2nc(C)c(C(C)=O)n2-c2ccc([N+](=O)[O-])cc2)cc1
growth (T-47D breast): 87.8% | growth (BT-549 breast): 91.5% | growth (MDA-MB-435 melanoma): 93.2% | growth (SW-620 colon): 96.6% | growth (MCF7 breast): 93.9% | growth (HCT-116 colon): 86.5% | growth (HCC-2998 colon): 105% | growth (KM12 colon): 107%

CCN1C(=O)N(CC)C2Nn3c(s/c(=C4\C(=O)N(C)c5ccccc54)c3=O)=NC21 (stereo not drawn)
growth (T-47D breast): 27.5% | growth (BT-549 breast): 53.9% | growth (MDA-MB-435 melanoma): -59.6% (active) | growth (SW-620 colon): 26.3% | growth (MCF7 breast): 13.5% | growth (HCT-116 colon): 11.1% | growth (HCC-2998 colon): 88.6% | growth (KM12 colon): 29.8%

CC(=O)c1ccc(NCC(=O)Nc2ccccn2)cc1
growth (T-47D breast): 94.6% | growth (BT-549 breast): 104% | growth (MDA-MB-435 melanoma): 104% | growth (SW-620 colon): 102% | growth (MCF7 breast): 86.9% | growth (HCT-116 colon): 101% | growth (HCC-2998 colon): 110% | growth (KM12 colon): 99%

CCCCCCN(CCCCCC)c1ccc(/C=C2/SC(=O)N(c3nc(N4CCCC4)nc(N4CCCC4)n3)C2=O)c(C)c1
growth (T-47D breast): 63.6% | growth (BT-549 breast): 88.1% | growth (MDA-MB-435 melanoma): 75.5% | growth (SW-620 colon): 73.2% | growth (MCF7 breast): 54.8% | growth (HCT-116 colon): 45.5% | growth (HCC-2998 colon): 41.7% | growth (KM12 colon): 52.9%

CCN(CC)CCN1C(=O)c2c(c(C)c3c(oc4cc(O)ccc43)c2C)C1=O
growth (T-47D breast): 89.5% | growth (BT-549 breast): 86.7% | growth (MDA-MB-435 melanoma): 72.9% | growth (SW-620 colon): -50.2% (active) | growth (MCF7 breast): 3.63% (active) | growth (HCT-116 colon): -85% (active) | growth (HCC-2998 colon): 92% | growth (KM12 colon): -80.1% (active)

COc1ccc(C2CC(c3cccc(OC)c3)=NN2C(=O)c2cc(OC)c(OC)c(OC)c2)cc1 (stereo not drawn)
growth (T-47D breast): 29% | growth (BT-549 breast): 39.5% | growth (MDA-MB-435 melanoma): -58.8% (active) | growth (SW-620 colon): 22.5% | growth (MCF7 breast): 16.2% | growth (HCT-116 colon): 15.3% | growth (HCC-2998 colon): -10.3% (active) | growth (KM12 colon): 15.4%

O=S(=O)(NCCCNc1cc(-c2c(-c3cccc(O)c3)nc3sccn23)ccn1)c1cccc(Cl)c1
growth (T-47D breast): 6.58% (active) | growth (BT-549 breast): 21.5% | growth (MDA-MB-435 melanoma): 27.4% | growth (SW-620 colon): 48.4% | growth (MCF7 breast): 55.5% | growth (HCT-116 colon): 33.5% | growth (HCC-2998 colon): 58.2% | growth (KM12 colon): 32.4%

COc1cc(/C=C2\C(=O)ON=C2C)cc(OC)c1OC
growth (T-47D breast): 97.9% | growth (BT-549 breast): 112% | growth (MDA-MB-435 melanoma): 102% | growth (SW-620 colon): 97.7% | growth (MCF7 breast): 97% | growth (HCT-116 colon): 104% | growth (HCC-2998 colon): 94.5% | growth (KM12 colon): 100%

NNC(=O)c1nc(N)n(-c2ccc(S(N)(=O)=O)cc2)n1
growth (T-47D breast): 93.5% | growth (BT-549 breast): 92.7% | growth (MDA-MB-435 melanoma): 97.8% | growth (SW-620 colon): 96% | growth (MCF7 breast): 102% | growth (HCT-116 colon): 95.3% | growth (HCC-2998 colon): 101% | growth (KM12 colon): 95.5%

CC(C)CC(NC(=O)CN(Cc1ccccc1)S(C)(=O)=O)C(=O)O (stereo not drawn)
growth (T-47D breast): 82% | growth (BT-549 breast): 118% | growth (MDA-MB-435 melanoma): 94.2% | growth (SW-620 colon): 108% | growth (MCF7 breast): 90.5% | growth (HCT-116 colon): 100% | growth (HCC-2998 colon): 95% | growth (KM12 colon): 98.6%

COc1ccc(N2CCN(c3nc(-c4cc(OC)c(OC)c(OC)c4)nc4ccccc34)CC2)cc1
growth (T-47D breast): 45.4% | growth (BT-549 breast): 39.9% | growth (MDA-MB-435 melanoma): 67.1% | growth (SW-620 colon): 85.6% | growth (MCF7 breast): 83.3% | growth (HCT-116 colon): 70% | growth (HCC-2998 colon): 95.1% | growth (KM12 colon): 70%

COc1ccc2cc(-c3cc(OC)c(OC)c(OC)c3)c(=O)oc2c1
growth (T-47D breast): 56.5% | growth (BT-549 breast): 50.1% | growth (MDA-MB-435 melanoma): 7.5% (active) | growth (SW-620 colon): 44.3% | growth (MCF7 breast): 37.5% | growth (HCT-116 colon): 46.9% | growth (HCC-2998 colon): 86.6% | growth (KM12 colon): 65.8%

C#CCOc1nc(C)cc(C)c1C#N
growth (T-47D breast): 96.2% | growth (BT-549 breast): 106% | growth (MDA-MB-435 melanoma): 99.9% | growth (SW-620 colon): 96.5% | growth (MCF7 breast): 95.5% | growth (HCT-116 colon): 99.4% | growth (HCC-2998 colon): 103% | growth (KM12 colon): 102%

CCN(CC)CCN1CC(O)=C(c2nc(-c3ccc(Cl)cc3)cs2)C1=N
growth (T-47D breast): 17.2% | growth (BT-549 breast): 49.9% | growth (MDA-MB-435 melanoma): -62.4% (active) | growth (SW-620 colon): -56.2% (active) | growth (MCF7 breast): 10.1% | growth (HCT-116 colon): 1.48% (active) | growth (HCC-2998 colon): -70.7% (active) | growth (KM12 colon): 33.7%
